# Only some compounds are listed: those with a hit (about 14% of all), similar ones and a draw of the others.
# Pf growth 48h: Primary qHTS for delayed death inhibitors of the malarial parasite plastid, 48 hour incubation; P. falciparum luciferase growth in erythrocytes, 48 h; Potency, µM (top dose mostly 28.7 µM), for the others: at the top dose activity change, negative = inhibition, actives largely listed as inhibitors; 5.9% of 310,000 active; also: potency is read from the fitted curve at half-maximal effect
#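 A one-generation exposure of luciferase-tagged malaria parasites in RPMI 1640/Albumax erythrocyte culture, 37 C and 5% CO2. Inhibition is inferred from decreased luminescence after adding detection reagent.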
# HCMV antiviral: qHTS Assay for inhibitors of the human cytomegalovirus (HCMV). HFF cells, HCMV-luciferase reporter, 72 h; hits give low values. AID 1259415, 2018. 4.5% of 410,000 active. activity change, negative = inhibition, % at 57.5 µM; in the data active = activity change below about -60%; inconclusive = no clear call, values can overlap the other calls; inactive = above about -39%
#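 Steps: HFFs plated, 16 h 37C; compounds added; HCMV-luciferase added to MOI 1 PFU/cell; 72 h 37C; OneGlo reagent, 5 min room temperature; luminescence read, normalized to controls.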
# FBPA Giardia inh: qHTS Assay for Inhibitors of Fructose-1,6-bisphosphate Aldolase from Giardia Lamblia | Potency, µM (titrated, usually from 59.6 µM), for inactives: at the highest dose activity, negative = inhibition, most hits filed as inhibitors | purified Giardia FBPA | 0.71% of 290,000 active | A8B2U2; also: potency is read from the fitted curve at half-maximal effect; nearly all actives have a fitted effect of over 55% in size
# Target sequence (A8B2U2 whole entry, looked up): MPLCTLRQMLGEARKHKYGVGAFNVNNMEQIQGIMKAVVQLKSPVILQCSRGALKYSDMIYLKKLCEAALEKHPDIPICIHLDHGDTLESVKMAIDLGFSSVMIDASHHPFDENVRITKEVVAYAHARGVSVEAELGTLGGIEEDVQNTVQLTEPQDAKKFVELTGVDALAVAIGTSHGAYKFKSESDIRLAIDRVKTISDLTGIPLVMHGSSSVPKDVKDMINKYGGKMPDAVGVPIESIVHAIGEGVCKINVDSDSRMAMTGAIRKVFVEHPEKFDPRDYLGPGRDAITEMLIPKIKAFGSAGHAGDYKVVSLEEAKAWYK
#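 40 nM FBPA preincubated 10 min at RT with compound (up to 57.5 uM final), then substrate plus GAPDH/TPI/NAD/arsenate coupling and diaphorase/resazurin added. Fluorescence read after 20 min at RT, 525/598 nm.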
# Sm TGR inh: qHTS Assay for the Inhibitors of Schistosoma Mansoni Peroxiredoxins | purified TGR, DTNB reduction, TNB absorbance 405 nm | Potency, µM (highest dose often 114 µM), without a hit: at the highest dose activity change, negative = inhibition, actives largely listed as inhibitors | AID 485364, 2010 | 3% of 360,000 active; also: potency is read from the fitted curve at half-maximal effect; nearly all actives have a fitted effect of over 60% in size
#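 Kinetic colorimetric format: TGR-catalysed, NADPH-driven DTNB reduction monitored via TNB absorbance. Enzyme dispensed at 20 nM; compound exposure 15 min at room temperature before reaction start.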
# Pf growth 96h: Primary qHTS for delayed death inhibitors of the malarial parasite plastid, 96 hour incubation; Potency, µM (highest dose often 28.7 µM), without a hit: at the highest dose activity change, negative = inhibition, usual class: inhibitors; 6.9% of 320,000 active; P. falciparum luciferase reporter growth, 96 h; AID 504834, 2011; also: potency is read from the fitted curve at half-maximal effect
#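 Two parasite generations (96 h, 37 C, 5% CO2) of compound exposure in infected erythrocytes (0.05% parasitemia, 2% hematocrit). Luciferase-reporter P. falciparum; decreased luminescence indicates inhibited growth, aimed at apicoplast-acting delayed death.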
# Active calls of the source: *; i = inactive; u = inconclusive; x = no result given; + = active, no number; [ ] = remark or other dose. Unless noted, calls follow the shape of the dose curve; as a rule, active = well fitted curve in the direction sought with a large enough effect; inconclusive = small, poorly fitted or top-dose-only effect, or another doubt; inactive = no such curve, though single readings can be large; an effect the other way counts as inactive or inconclusive. % is scaled to controls: 0 for no effect and ±100 for the full control effect.
SMILES,Pf growth 48h,HCMV antiviral,FBPA Giardia inh,Sm TGR inh,Pf growth 96h
CC(=O)N=c1scc(-c2ccccc2)n1-c1cccc(O)c1,-19.1%,-92.4*,-9.6%,4.2%,-3.0%
Cc1cccc(C)c1NS(=O)(=O)c1c(C(=O)N2CCCCC2)c(C)n(C)c1C,-5.3%,-32.9,7.6%,-1.4%,25.2%
c1ccc(C[n+]2c(-c3ccccc3)csc2Nc2ccccc2)cc1,u,1.5,6.3%,-0.8%,9.28µM*
Cc1ccc2c(c1Br)C(O)(CC(=O)c1ccc(F)cc1)C(=O)N2 (centres undefined),x,21.3,x,-2.6%,x
S=c1[nH]nc(-c2ccco2)n1/N=C/c1ccccn1,1.0%,x,u,-1.7%,u
CCc1nc2ccc(C(=O)N3CCN(C)CC3)cn2c1N(CCC(C)C)CCN(C)C,x,-72.3*,x,x,x
Cc1ccc(NC(=O)c2ccc(NS(=O)(=O)c3ccc4[nH]c(=O)[nH]c4c3)cc2)nc1,8.8%,-8.9,x,-1.6%,18.8%
COc1ccc(NS(=O)(=O)c2ccc(C)c(NC(=O)CN3C(=O)NC4(CCCC4)C3=O)c2)cc1,u,-66.3*,x,-15.7%,-17.2%
CC(Cn1cncn1)C(=O)N1CCN(S(=O)(=O)c2ccc(Cl)cc2)CC1 (centres undefined),-0.6%,24.7,-8.1%,3.4%,-18.5%
O=C(N/N=C/c1cccc(O)c1)c1ccc(NC(=O)c2cccc([N+](=O)[O-])c2)cc1,u,-19.7,-3.8%,10.3%,16.4%
Cc1ccc2c(c1)[C@@H]1CN(C)CC[C@@H]1N2C(=O)Nc1cccc(C(F)(F)F)c1,x,-1.5,-2.9%,1.5%,0.828µM*
Cc1cc(C)cc(C(O)c2ncc(-c3ccccc3)[nH]2)c1 (centres undefined),x,25.4,x,x,x
CC1(C)CC(C(CC(=O)O)c2ccccc2)CCO1 (centres undefined),-16.3%,-17.2,6.1%,6.1%,1.9%[5.75 µM]
COc1ccccc1N1CCN(C2CC(=O)N(c3ccc(Cl)cc3)C2=O)CC1 (centres undefined),-11.8%,34.4,8.2%,-1.0%,15.1%
CCOc1cc(C)ccc1OCc1nnc(SCC(=O)c2cccc([N+](=O)[O-])c2)n1C,u,10.4,-12.1%,-10.1%,11.7µM*
CCCCC/C=C\C/C=C\C/C=C\CCCCCCC(=O)NCCCC(=O)O,x,x,6.2%,x,x
CC(=O)N1c2ccccc2CC1C(=O)N1CCN(c2ccccc2)CC1 (centres undefined),x,20.0,x,9.8%,x
COc1cc(NC(=O)CSc2nnc3n2C(C)(C)Cc2ccccc2-3)cc(OC)c1,u,-25.3,-2.2%,-2.0%,4.15µM*
Cc1cc(C)c(NC(=O)CN2C(=O)NC3(CCCCC3)C2=O)c(Cl)c1,0.0%,-13.2,5.5%,-0.2%,13.1µM*
CCOC(=O)CSc1nc2c(sc(=S)n2-c2ccccc2OC)c(=O)n1-c1ccccc1OC,11.7µM*,-25.4,-4.8%,-0.2%,11.4%
CCOc1ccc(CNC(=O)C2CCCN(c3nn4cc(-c5ccc(F)cc5)nc4s3)C2)cc1 (centres undefined),x,+,x,0.2%,x
CC(C)(C)NC[C@H](O)COc1cccc2c1CCCC2=O,-78.4%,-7.1,-1.0%[21.7 µM],3.2%,0.9%
COc1ccc(N2CCN(C(=O)C3Cc4ccccc4CN3C(=O)c3ccco3)CC2)cc1 (centres undefined),8.28µM*,-12.6,x,-27.4%,u
COc1ccccc1N1CCN(CCCCNC(=O)c2ccc3ccccc3c2)CC1,u,-6.7,-5.1%,8.1%,4.15µM*
O=C1CSC(=Nc2ccc(O)cc2)N1c1ccc(O)cc1,u,32.3,0.1%,0.8%,10.4µM*
SMILES,Pf growth 48h,HCMV antiviral,FBPA Giardia inh,Sm TGR inh,Pf growth 96h
c1n[nH]c(SCCCCSc2ncn[nH]2)n1,x,-28.7,-27.0%,-23.4%,114.9%
COc1ccc(S[C@]2(C(=O)N3CCOCC3)CC(=O)N(c3ccc4ccccc4c3)[C@@H]2c2ccc(OC)cc2)cc1,x,-10.4,x,x,x
COC(=O)CC(=O)CSc1nc2cc(C(=O)NCC(C)C)ccc2c(=O)n1CCc1ccccc1,x,-93.6*,x,16.6%,x
O=[N+]([O-])c1cccnc1SCc1ccccc1,x,34.0,0.7%,2.3%,0.0%
CCN(c1ccc(C)cc1C)S(=O)(=O)c1nnc(NC(=O)c2ccco2)s1,u,-25.3,10.1%,50.1µM*,15.4%
COc1cccc(O)c1CN1CCCC(C(=O)c2cccc(C(F)(F)F)c2)C1 (centres undefined),2.94µM*,-1.4,-0.7%,30.0%,u
CCOc1ccc(CNC(=O)C2CCCN(c3nn4cc(-c5ccc(OC)cc5)nc4s3)C2)cc1 (centres undefined),x,0.0,x,-6.3%,x
O=C(CSc1nc2ccccc2c(=O)n1CCCN1CCOCC1)NC12CC3CC(CC(C3)C1)C2,10.4µM*,u,4.8%,-0.8%,u
COCCC(=O)N1CCC(Oc2ccc(C(=O)NCCSC)cc2)CC1,23.9%,100.4,-10.1%,4.4%,u
CC1CCc2c(nc3nc[nH]n3c2=O)C1 (centres undefined),x,5.8,-17.5%,3.5%,1.17µM*
Cc1ccc(Oc2ccccc2NC(=O)CN2C(=O)NC3(CCCC3)C2=O)cc1,5.2%,-105.9*,x,-8.2%,14.0%
C/C=C1\COC(C(=O)NCCN2CCOCC2)(C(F)(F)F)C=C1C=C1CCCCC1 (centres undefined),x,x,-0.2%,x,x
CN(C)CC1CC/C(=C\c2ccc(O)cc2)C1=O (centres undefined),x,-76.2*,x,x,x
Cc1cc(N)n2ncc(-c3ccccc3)c2n1,x,101.9,-0.1%,-21.5%,35.3%
CCOc1ccc(CCNC(=O)CSc2cc(=O)n(CC)c3ccccc23)cc1OCC,u,21.0,4.0%,-11.1%,-14.5%
CCN1C(=O)[C@H]2[C@H]3[C@H](O)[C@H](O)C/C(=N/OC[C@@H](O)[C@H]4O[C@H]5OC(C)(C)O[C@H]5[C@@H]4O)[C@@H]3CC[C@@H]2C1=O,x,x,0.1%[12.9 µM],x,x
CCC1(C)Cc2c(sc3c2c2ncnn2c2nnc(SCC(=O)NCc4ccco4)n32)CO1 (centres undefined),u,-23.1,0.3%,44.7µM*,u
COc1cccc(-c2cnc3cccnn23)c1,x,-29.6,x,x,x
Cc1ccc(N2CCN(CC(O)COc3ccccc3)CC2)cc1 (centres undefined),-9.9%,-18.1,1.4%,-13.1%,27.3%
Cc1c(N/C=C(\Cl)C(=O)C(F)(F)F)c(=O)n(-c2ccccc2)n1C,u,22.7,-25.3%,14.1µM*,18.1%
CC(C)c1[nH]nc2c1C(C(C)C)C(C#N)=C(N)O2 (centres undefined),-12.1%,65.7,-8.2%,-7.0%,7.38µM*
O=C(CCCN1C(=O)NC2(CCCC2)C1=O)Nc1cccc(S(=O)(=O)N2CCOCC2)c1,u,-19.1,x,-21.4%,0.5%
C=CCOc1ccc(/C=N/NC(=O)c2cc3c(OC)cc(OC)cc3[nH]2)cc1,3.29µM*,39.8,6.7%,1.7%,2.33µM*

# Bioassay records (PubChem)
